Values joined by “and” are separate entries in the source; they are usually repeats but may differ in a detail not shown here. Identical values can stand only once. Active and inactive are the calls of the source.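 How the source made its calls: active means compounds whose cell count with miR-34 switched on is under 0.7 times the count with it off; inactive means the rest.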
Assay: viability loss with induced miR-34 in A549 – imaging, A549 dox-inducible miR-34, nuclei and caspase counts, primary screen (AID 1347080); further: test concentration not given here
Settings: A549 miR-34 inducible, Hoechst nuclei count, 48 h
[1] = stronger effect = lower value, cell number ratio, induced over uninduced
[2] = measured here: relative caspase fold change +Dox/-Dox
[3] = measured here: total cells with miR-34 induction, stronger effect = lower value
[4] = measured here: total cells without miR-34 induction

Compound	fold change [1]	fold change [2]	cell count [3]	cell count [4]
CCCCC[C@H](O)/C=C/[C@H]1[C@H](O)CC(=O)[C@@H]1C/C=C\CCCC(=O)NC(CO)CO	1.04 (inactive)	1.67	6080	5870
C[C@H](CCCO)[C@H]1CC[C@H]2[C@@H]3[C@H](O)C[C@H]4C[C@H](O)CC[C@]4(C)[C@H]3C[C@H](O)[C@]12C	0.949 (inactive)	1.07	5800	6110
CCCCC/C=C\CCCCCCCCCCCCC(=O)O	0.9 (inactive)	1.51	4990	5540
CC(C)=CCC/C(C)=C/CC/C(C)=C/CC[C@]1(C)CCc2c(C)c(O)c(C)c(C)c2O1	0.928 (inactive)	0.656	5490	5920
CCCCCCCCCCCCCCCC(=O)OC	0.995 (inactive)	0.98	5710	5750
CN(C)c1cc(NC(=O)CNC(C)(C)C)c(O)c2c1C[C@H]1C[C@@H]3C(C(=O)C(C(N)=O)=C(O)[C@H]3N(C)C)C(=O)C1=C2O (stereo not given in full)	0.886 (inactive)	0.781	8740	9860
C/C=C/C(=O)O[C@H](COCCCCCCCCCCCCCCCC)COP(=O)([O-])OCC[N+](C)(C)C	0.851 (inactive)	1.03	4860	5710
CCCCCCCCCCCC(=O)CC(=O)N[C@H]1CCOC1=O	1.1 (inactive)	1.72	6190	5610
CCCC/C=C/C=C/C=C\CCCCCCCC(=O)OC	0.701 (inactive)	0.864	3920	5590
CCCCC[C@H](O)/C=C/[C@@H]1[C@H](C/C=C\CCCC(=O)O)[C@H](O)C[C@H]1O	0.921 (inactive)	1.6	5020	5450
CCCCC/C=C\C/C=C\C/C=C\C/C=C\CCCCN1C(=O)C=CC1=O	0.86 (inactive)	0.663	5540	6440
CCCCCCOC(=O)[C@@]1(O)CC2OC1(C)n1c3ccccc3c3c4c(c5c6ccccc6n2c5c31)C(=O)NC4 (stereo not given in full)	0.758 (inactive)	1.42	4880	6430
CCCCCC(=O)CC[C@H]1[C@H](O)CC(=O)[C@@H]1C/C=C\CCCC(=O)O	0.975 (inactive)	1.25	6140	6290
CCCCC[C@@](C)(O)/C=C/[C@H]1C=CC(=O)[C@@H]1C/C=C\CCCC(=O)O	0.996 (inactive)	1.14	5680	5710
O=C(OC[C@@H]1O[C@H]1c1ccccc1)Oc1ccc([N+](=O)[O-])cc1	0.896 (inactive)	0.428	5550	6200
CCCCCCCCCCCCCCCCCCCCCC(=O)NCCS(=O)(=O)O	0.845 (inactive)	0.367	5140	6090
CCCC1([C@@H](O)C/C=C/[C@H]2C(O)CC(=O)[C@@H]2CCCCCCC(=O)OC)CCC1 (stereo not given in full)	1.02 (inactive)	1.54	6030	5910
C[C@@H]1C[C@H]2O[C@@H]2/C=C\C=C\C(=O)Cc2c(Cl)c(O)cc(O)c2C(=O)O1	1.01 (inactive)	1.3	2240	2220
O=C(O)CCC/C=C/C[C@@H]1[C@@H](CC[C@@H](O)CCc2ccccc2)[C@H](O)C[C@@H]1O	0.961 (inactive)	1.3	5820	6060
CCCCC[C@H](O)/C=C/[C@H]1C2COC(C2)[C@@H]1C/C=C/CCCC(=O)O (stereo not given in full)	0.903 (inactive)	0.876	5790	6410

Compound	fold change [1]	fold change [2]	cell count [3]	cell count [4]
CCCCCCC(Sc1nc(Cl)cc(NCc2ccc(-c3ccccc3)cc2)n1)C(=O)O (stereo not given)	0.993 (inactive)	1.34	6140	6180
CCCCCCCC/C=C\CCCCCCCC(=O)c1nc2ncccc2o1	0.938 (inactive)	0.974	5390	5740
COc1ccc(-c2nc3cc(F)ccc3s2)cc1OC	0.915 (inactive)	0.244	4920	5370
CCCCC[C@H](O)/C=C/[C@@H]1[C@@H](C/C=C\CCCC(=O)NCC)[C@@H](O)C[C@H]1O	0.749 (inactive)	1.63	5570	7440
CCC(C)(C)C(=O)C(=O)N1CCCC[C@H]1C(=O)O[C@H](CCc1ccc(OC)c(OC)c1)c1cccc(N)c1	0.702 (inactive)	0.49	4270	6080
C[C@@H](C(=O)O)c1ccc(-c2ccccc2)c(F)c1	0.967 (inactive)	0.615	6150	6360
NCCCNCCCCN(CCCN)[N+]([O-])=NO	1.02 (inactive)	1.33	5980	5880
CCCCC/C=C\C/C=C\C/C=C\C/C=C\CCCC(=O)O[C@H](COCCCCCCCCCCCCCCCC)COP(=O)([O-])OCC[N+](C)(C)C	0.94 (inactive) and 0.936 (inactive)	1.77 and 0.976	5550 and 5760	5910 and 6160
O=C1C[C@@H]2[C@@H](CC[C@@H](O)CCc3ccccc3)[C@H](O)C[C@@H]2O1	1.01 (inactive)	0.657	6130	6050
COc1ccc(/C=C/C(=O)Nc2c(O)cccc2C(=O)O)cc1OC	0.585 (active)	0.687	3430	5870
CCCCCCCCCCCCCCCCCCCCCCCC(=O)NCCS(=O)(=O)O	0.987 (inactive)	0.331	5520	5600
CCCCCCCCCSCCCCCCCC(=O)O	0.943 (inactive)	0.653	5310	5640
C[C@H](CCCO)[C@H]1CC[C@H]2[C@@H]3[C@H](O)C[C@H]4CC(=O)CC[C@]4(C)[C@H]3C[C@H](O)[C@]12C	0.847 (inactive)	0.203	4760	5610
CCN(CC)c1ccc(C2=C(Cl)C(=O)c3ncccc3C2=O)cc1	1.01 (inactive)	1.74	4440	4390
N=C(N)SCCC[C@H](N)C(=O)O	0.98 (inactive)	0.775	5850	5970
O=C(O)CCC/C=C/C[C@@H]1[C@@H](/C=C/[C@@H](O)COc2cccc(C(F)(F)F)c2)[C@H](O)C[C@@H]1O	0.985 (inactive)	1.11	6470	6570
COc1c(O)c2c(=O)cc(OC)c3c4c(OC)cc(=O)c5c(O)c(OC)c(C[C@@H](C)OC(=O)c6ccccc6)c(c(c1C[C@@H](C)OC(=O)Oc1ccc(O)cc1)c23)c54	0.961 (inactive)	0.723	2210	2300
CC(C)c1cc2c(c(O)c1O)C13CCCC(C)(C)C1CC2OC3=O (stereo not given)	0.942 (inactive)	1.02	5390	5730
CCCCCC1OC(O)CC1SC[C@H](NC(C)=O)C(=O)O (stereo not given in full)	0.93 (inactive)	1.14	5580	6010
CC(Sc1nc2ccccc2[nH]1)C(=O)N/N=C/c1cc(Br)ccc1O (stereo not given)	1.01 (inactive)	1.43	6060	6010

Compound	fold change [1]	fold change [2]	cell count [3]	cell count [4]
CCCCCCCC/C=C\CCCCCCCC(=O)NCC	1.03 (inactive)	0.997	6050	5880
CCNC(=O)CCC/C=C\C[C@@H]1[C@@H](CC[C@@H](O)CCc2ccccc2)[C@H](O)C[C@@H]1O	0.901 (inactive)	1.65	5780	6420
CCCCC[C@H](O)/C=C/[C@H]1C=CC(=O)[C@H]1CCCCCCC(=O)O	0.88 (inactive)	1.97	5070	5760
CCCCCCCCCCCCCCCCCCCC(=O)NCCO	1.07 (inactive)	0.773	6530	6100
CCCCC[C@H](O)/C=C/[C@H]1[C@@H](O)CC(=O)[C@@H]1CCCCCCC(=O)O	0.965 (inactive)	1.07	5320	5510
O=P(O)(O)O[C@H]1[C@H](O)[C@@H](O)[C@H](OP(=O)(O)O)[C@@H](OP(=O)(O)O)[C@H]1O	1 (inactive)	0.768	5340	5330
CCCCCCCCCCCCCCCCOC[C@@H](CO)SC(C)=O	1.02 (inactive)	0.6	5400	5270
CCCCCCCC/C=C\CCCCCCCC(=O)OCC(O)COP(=O)(O)O (stereo not given)	1.12 (inactive)	0.696	5760	5140
CCCCCCCCCC(=O)CC(=O)N[C@H]1CCOC1=O	0.908 (inactive)	0.275	6050	6660
CCCCC/C=C/C=C1/C=CC(=O)[C@@H]1CCCCCCC(=O)O	1.71 (inactive)	0.938	5570	3250
CCCCCCCCCCCCCCCCCCCCCCCCCCCCCCO	0.965 (inactive)	0.745	6130	6350
CCCc1cc(C(=O)c2ccc(-c3ccccc3)cc2)ccc1OCCCN1CCCc2c(OC(C)(C)C(=O)O)cccc21	0.856 (inactive)	1.42	5600	6540
CCCCC[C@H](O)/C=C/[C@H]1CCC(=O)[C@@H]1CCCCCCC(=O)O	0.938 (inactive)	1.33	5360	5720
O=C(O)CCC/C=C\C[C@H]1[C@@H](O)CC(=O)[C@@H]1/C=C/[C@@H](O)COc1cccc(C(F)(F)F)c1	1.01 (inactive)	1.13	6530	6490
CC(C)=CCC/C(C)=C/CC/C(C)=C/CSc1ccccc1C(N)=O	0.994 (inactive)	0.741	5740	5780
CCCCCCCCCCCCCCCC(=O)SCCOP(=O)([O-])OCC[N+](C)(C)C	1.04 (inactive)	0.949	6100	5890
C#C[C@]1(O)CC[C@H]2[C@@H]3CCC4=CC(=O)CCC4[C@H]3CC[C@@]21CC (stereo not given in full)	0.961 (inactive)	0.754	6080	6330
CC/C=C\C/C=C\C/C=C\CCCCCCCC(=O)N[C@@H](Cc1ccc(O)cc1)C(=O)O	0.852 (inactive)	2.46	5060	5940
C[n+]1ccc(/C=C/c2c[nH]c3ccccc23)cc1	1.05 (inactive)	1.99	1600	1530
N[C@@H](CSCCB(O)O)C(=O)O	1.01 (inactive)	1.73	6340	6260
